Six1-Eya2 blk: inhibitors of human Six1/Eya2 interaction; AlphaScreen GST-Six1/His-Eya2 binding, biochemical; active compounds read low; Q15475+O00167; activity change, % (test concentration not listed); actives 0.56% (n = 360,000); in the data active = activity change below about -65%; inconclusive = mostly about -30% to -63%; also: % is scaled to controls: 0 for no effect and ±100 for the full control effect
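Compounds are tested against tagged Six1 and Eya2 proteins bridged by glutathione donor and nickel acceptor beads; after a one-hour incubation at 37 °C without light, AlphaScreen emission is recorded.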
RORgamma inh: inhibitors of mouse ROR gamma transcriptional activity | P51450 | Drosophila S2 Gal4-RORgamma UAS-luciferase reporter, 20 h | Potency, µM (top dose mostly 53.6 µM), for inactives: top-dose activity change, negative = inhibition, most hits filed as inhibitors | actives 5.4% (n = 310,000) | AID 2551; also: potency is read from the fitted curve at half-maximal effect; % is scaled to controls: 0 for no effect and ±100 for the full control effect; nearly all actives have a fitted effect of over 60% in size
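A Gal4/UAS one-hybrid system in insect cells: metallothionein-promoter Gal4–ROR gamma fusion plus Photinus luciferase reporter. Copper sulfate 700 uM final, 20 hr ambient incubation, luminescent detection after 10 min with reagent.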
MBNL1 CUG block: inhibitors of human MBNL1 binding to CUG repeat RNA | Potency, µM (doses to about 57.5 µM), for the others: top-dose activity change, negative = inhibition, usual class: inhibitors | AID 2675 | TR-FRET MBNL1-His/biotin-(CUG)12 binding, 665/545 ratio | actives 0.036% (n = 280,000); active = well fitted inhibition curve with a large enough effect in the signal ratio, with a control signal flat, not every such curve was filed as active; inconclusive = small, poorly fitted or top-dose-only effect, or effect the other way, or a change in a side signal; inactive = no such curve, though single readings can be large or run the other way; the % refers to the signal ratio; also: potency is read from the fitted curve at half-maximal effect; % is scaled to controls: 0 for no effect and ±100 for the full control effect
Target sequence (Q9NR56 whole entry, looked up): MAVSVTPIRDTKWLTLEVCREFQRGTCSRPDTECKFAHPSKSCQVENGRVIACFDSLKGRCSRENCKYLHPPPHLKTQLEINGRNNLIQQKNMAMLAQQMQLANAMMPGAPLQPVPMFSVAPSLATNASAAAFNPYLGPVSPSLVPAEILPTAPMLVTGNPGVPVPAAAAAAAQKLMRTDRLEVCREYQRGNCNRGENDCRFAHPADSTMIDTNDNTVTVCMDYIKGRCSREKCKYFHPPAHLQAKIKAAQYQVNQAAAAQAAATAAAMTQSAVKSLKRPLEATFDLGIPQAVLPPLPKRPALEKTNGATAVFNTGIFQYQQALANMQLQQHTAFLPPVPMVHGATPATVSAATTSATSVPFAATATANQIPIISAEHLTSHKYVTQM
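Ratiometric TR-FRET (665 over 545 nm, excitation 340 nm) tracks disruption of MBNL1-His/biotin-(CUG)12 complex after 60 min at room temperature, with compounds at 92 nM to 58 uM final.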
Gal4-VP16 FLuc: inhibits Gal4-VP16 luciferase reporter, ROR gamma counter-screen | Drosophila S2 Gal4-VP16 UAS-luciferase, luminescence, 20 h | Potency, µM (doses to about 53.6 µM), inactives show at the highest dose activity, negative = inhibition, actives largely listed as inhibitors | actives 3.5% (n = 310,000);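 also: Gal4-VP16 expression switched on by copper sulfate through the metallothionein promoter; potency is read from the fitted curve at half-maximal effect; % is scaled to controls: 0 for no effect and ±100 for the full control effect; nearly all actives have a fitted effect of over 50% in size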
CBFb-RUNX1 inh: inhibitors of human CBF-beta and RUNX1 interaction | Q01196+Q13951 | AlphaScreen CBFb-His/RUNX1-biotin binding, biochemical | Potency, µM (series often up to 59.8 µM), for the others: at the highest dose activity, negative = inhibition, most hits filed as inhibitors | 230,000 tested, under 10 active; also: % of control where 0% means no effect
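His-tagged CBF-beta and biotinylated RUNX1 (30 nM each) were premixed 20 min at room temperature, exposed to compound for 15 min, then given nickel-chelate and streptavidin AlphaScreen beads (50 ng each). After 90 min, AlphaScreen signal was read.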
CtBP-E1A inh: inhibitors of CtBP/E1A interaction. AlphaScreen GST-E1A/His-CtBP binding, 1536-well; active compounds read low. actives 0.49% (n = 340,000). activity change, % (no concentration beside the values); in the data active = activity change below about -65%; inconclusive = mostly about -30% to -63%; also: % is scaled to controls: 0 for no effect and ±100 for the full control effect
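Homogeneous bead-based format: GST-tagged E1A captured on glutathione donor beads, His-tagged CtBP on nickel acceptor beads; compounds precede bead addition by 2 h at 37 °C.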
An asterisk follows results filed as active; ? = inconclusive; · = not tested or not shown; [ ] = remark or other dose. An excerpt weighted towards active compounds, which were near 5.5% of everything screened. Unless noted, calls follow the shape of the dose curve; as a rule, active = well fitted curve in the direction sought with a large enough effect; inconclusive = small, poorly fitted or top-dose-only effect, or another doubt; inactive = no such curve, though single readings can be large; an effect the other way counts as inactive or inconclusive.

SMILES | Six1-Eya2 blk | RORgamma inh | MBNL1 CUG block | Gal4-VP16 FLuc | CBFb-RUNX1 inh | CtBP-E1A inh
Cc1c(OCC(=O)NC2CCN(Cc3ccccc3)CC2)ccc2c3c(c(=O)oc12)CCC3 | 18 | -17% | -4% | -5% | · | 2
CCOC(=O)c1cnc2c(OC)cccc2c1N1CCN(c2ccc(OC)cc2)CC1 | -20 | -5% | ? | 2.2µM* | -3% | -14
C=CCN=c1scc(C)n1/N=C/c1ccc(O)c(O)c1 | -22 | 18µM* | 14% | -3% | ? | ·
O=C1/C(=C/c2ccccc2)CCCc2ccccc21 | 8 | ? | 10% | -10% | 23% | 10
COc1ccc(Br)cc1/C=N/NC(=O)c1cccnc1 | 9 | -42% | ? | -5% | · | 0
CCN(CC)c1c([N+](=O)[O-])ncn1C | 8 | 16% | 9% | 1% | 1% | 11
COc1ccc(NS(=O)(=O)c2ccc(-c3cnc(C4CC4)o3)cc2)cc1OC | -10 | ? | 1% | 7.1µM* | · | ·
CCCCC(=O)NC(c1ccccc1Cl)c1ccc2cccnc2c1O (configuration not stated) | -67* | 5µM* | 23% | 3.5µM* | · | ?
CC(C)C[C@@H](CN1CCCC1CN1C(=S)NC[C@@H]1Cc1ccc(O)cc1)N1C[C@H](Cc2ccc(O)cc2)N(CC2CCCCC2)C1=S (some centres not stated) | -6 | · | · | · | · | -5
CCCC(NC(=O)C(C)N1CCN(S(=O)(=O)c2ccccc2)CC1)c1ccccc1 (configuration not stated) | 7 | · | · | · | · | -2
COc1ccc([N+](=O)[O-])c(O)c1C(C)=O | 12 | · | · | · | · | -3
COc1cccc(C(C(=O)NC(C)(C)C)N(Cc2ccc(F)cc2)C(=O)CCC(=O)Nc2cc(C)on2)c1OC (configuration not stated) | 1 | -10% | -2% | 5% | · | -10
CC1O[C@@H](O[C@H](C)CC/C=C/C(=O)O)C(O)C[C@H]1O (some centres not stated) | 4 | · | · | · | · | 4
N#C/C(=C\c1cccs1)C(=O)Nc1nccs1 | -1 | 7.1µM* | ? | ? | -11% | -2
COc1ccc(N2C(=O)CC(N(CCc3ccccc3)C(=O)c3ccccc3)C2=O)cc1 (configuration not stated) | 1 | 14% | -6% | -3% | 7% | -70*
Cc1ccc(C)c(Nc2cc(C)nc3ccccc23)c1 | -4 | · | · | · | · | ·
CN(C)c1ncc2nc(-c3ccc(Cl)cc3)c(=O)n(Cc3cccs3)c2n1 | · | 6% | · | 1% | · | ·
O=C(CCCN1C(=O)/C(=C/c2ccccc2Cl)SC1=S)NNC(=O)c1ccccc1 | -18 | 3.2µM* | 37% | 7.1µM* | -3% | 0
Cc1ccc(C(=O)NCCc2nnc3ccc(NCc4ccc5c(c4)OCO5)nn23)cc1 | -11 | -13% | 5% | -1% | · | 0
COc1ccccc1CCN1CCCC(CN(C)CC(C)(C)CO)C1 (configuration not stated) | 15 | 18%[1.91 µM] | 3% | -5% | · | -13
O=C(CCC(=O)Nc1cc(C(F)(F)F)ccc1Cl)N/N=C\c1cc([N+](=O)[O-])ccc1O | -30 | 2.5µM* | 5% | 8.9µM* | · | -67*
O=C1NC[C@H](c2ccccc2)N(CCc2cc(C(F)(F)F)cc(C(F)(F)F)c2)C1=O | 1 | 20% | -2% | -10% | 16% | ·
CNC(=S)N/N=C/c1ccc2c(c1)OCCO2 | 4 | ? | · | 0.63µM* | -4% | ·
COCCn1c(=S)[nH]c2cc(C(=O)N3CC(C)CC(C)C3)ccc2c1=O (configuration not stated) | -4 | 11µM* | 1% | ? | · | 11
N#CCCN(/N=C/c1cccnc1)C1=NS(=O)(=O)c2ccccc21 | -18 | 16% | 3% | -1% | 5% | -24
COc1ccc(C(=O)/C=C/C(=O)N(CC(=O)NC2CCCCC2)Cc2ccccc2)c(O)c1 | -1 | 14% | -6% | -26% | -1% | 8
CCc1cc2c(=O)n(-c3ccccc3)c(=S)[nH]c2s1 | 3 | 2.5µM* | -7% | 4.5µM* | 2% | 3

High-throughput results as filed in PubChem.
